Screening results: PubChem, Sanford-Burnham Center for Chemical Genomics
This is a sample that favours compounds with a hit; in the whole collection about 31% have one here.
CYP2C19 inhib: blockers of cytochrome P450 2C19 activity – biochemical, luminescence, ADME assay, primary screen. CYP2C19 Supersomes, luciferin-H EGE luminescence, 30 min. inhibition, % at 5 µM. 21% of 96,000 active. P33261. AID 778, 2007;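 active means CYP2C19 inhibition above a set limit at 5 µM in the primary screen, cut at about 50% in these data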;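 further: plate controls were negative control wells for no effect and 2.5 mM tranylcypromine positive control for full effect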
CYP2C19 act: human CYP2C19 activators, primary screen, biochemical, luminescence | Cytochrome P450 2C19 (Homo sapiens), P33261 | recombinant CYP2C19, luciferin-H EGE luminescence; stronger effect = higher value; 0 = fully inhibited enzyme, 1 = untreated enzyme | activation factor at 5 µM | 96,000 tested, under 10 active | AID 1025, 2008;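 active means activation factor of at least 2 at 5 µM in the primary screen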;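 further: 0 = wells with 2.5 mM tranylcypromine and 1 = vehicle-only wells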
CYP2C9 act: human CYP2C9 activators, primary screen, biochemical, luminescence | Cytochrome P450 2C9 (Homo sapiens), P11712 | recombinant CYP2C9, luciferin-H conversion; stronger effect = higher value; factor 1 = untreated enzyme, 0 = blocked | activation factor at 5 µM | 1.4% of 96,000 active | AID 1024, 2008;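 active means activation factor of 2 or more for CYP2C9 at a 5 µM dose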;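 further: 0 = sulfaphenazole-blocked wells and 1 = vehicle-only wells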
CYP2C9 inh: blockers of cytochrome P450 2C9 activity – biochemical, luminescence, ADME assay, primary screen. AID 777, 2007. CYP2C9 Supersomes, luciferin-H conversion. 20% of 96,000 active. inhibition, % at 5 µM;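 active means blocking of liver enzyme CYP2C9 beyond about 50% at 5 µM, limit read from the data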
PLAP activator: PLAP enzyme activators, biochemical, luminescence, HTS | Alkaline phosphatase, placental type (Homo sapiens), P05187 | purified PLAP enzyme, luminescent substrate read-out; stronger effect = higher value | activation fold at 20 µM | 1.2% of 96,000 active | AID 696, 2007; in the data active means activation fold above about 2
Target sequence (P05187 whole entry, looked up): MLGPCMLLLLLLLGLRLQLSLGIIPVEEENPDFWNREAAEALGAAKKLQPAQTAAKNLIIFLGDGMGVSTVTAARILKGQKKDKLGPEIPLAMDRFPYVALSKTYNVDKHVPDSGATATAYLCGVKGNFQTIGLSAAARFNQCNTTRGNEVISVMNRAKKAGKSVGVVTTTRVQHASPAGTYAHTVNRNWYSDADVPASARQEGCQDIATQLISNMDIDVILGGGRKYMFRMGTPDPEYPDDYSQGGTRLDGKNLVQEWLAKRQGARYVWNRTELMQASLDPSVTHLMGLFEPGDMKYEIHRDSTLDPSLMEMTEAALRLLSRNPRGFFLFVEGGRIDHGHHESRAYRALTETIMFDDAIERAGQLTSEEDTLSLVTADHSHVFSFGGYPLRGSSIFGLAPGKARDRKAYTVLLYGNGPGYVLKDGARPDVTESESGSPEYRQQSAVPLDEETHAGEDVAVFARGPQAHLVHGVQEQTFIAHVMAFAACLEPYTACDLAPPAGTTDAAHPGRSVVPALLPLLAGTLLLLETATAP
Starred values were filed as active, the others as inactive.

SMILES	CYP2C19 inhib	CYP2C19 act	CYP2C9 act	CYP2C9 inh	PLAP activator
CCOC(=O)c1c(-c2ccc(OC)cc2)csc1NC(=O)CNCc1ccco1	53*	0.5	0.3	70*	1.5
CCCc1cc(C(=O)N2CCN(C(c3ccccc3)c3ccccc3)CC2)no1	6	0.9	0.2	83*	1.5
Cc1ccc(CNC(=O)CS(=O)CC(=O)O)cc1 (centres undefined)	-10	1.1	1.1	-12	1
Cc1ccccc1CN1C(=O)C2(OCCCO2)c2ccccc21	28	0.7	2.2*	-116	1
O=C(CSc1nnc(-c2ccccn2)n1Cc1ccco1)c1ccc(Cl)cc1	27	0.7	0.3	71*	1.6
Cc1cc(C)nc(SCCC(=O)N(C)C)n1	-4	1	1.1	-10	0.9
CCCCCC(=O)Nc1cc(N(C)C)nc2ccccc12	-2	1	0.9	10	0.9
O=C(/C=C/c1ncc(C(F)(F)F)cc1Cl)OCc1ccccc1	-8	1.1	1.2	-19	1
CC12CCC(C(=O)NCC3CCCO3)(OC1=O)C2(C)C (centres undefined)	-8	1.1	1	-4	0.9
Nc1nn(S(=O)(=O)c2cccc3nsnc23)cc1-c1ccc(Br)cc1	100*	0	0	100*	0.8
COc1ccc(N2CCN(S(=O)(=O)c3cccc4cccnc34)CC2)cc1	82*	0.2	2.6*	-155	1.4
COc1ccc(NC(=O)CCN2CCC(C)CC2)cc1	8	0.9	0.9	7	0.8
O=C(Nc1ccccc1C(=O)N/N=C/c1ccco1)c1ccccc1Cl	11	0.9	1.1	-9	1.4
CCOc1ccc(NC(=O)N(C2CCCCC2)C(C)c2cccnc2)cc1 (centres undefined)	41	0.6	0.6	41	1.7
CC1CCN(C(=O)c2cc3ccccc3o2)CC1	86*	0.1	0.8	22	0.9
COCCCn1c(C)nc2c(c1=O)c1nc3ccccc3nc1n2CCc1ccccc1	29	0.7	0.2	80*	1.2
CCCCC(=O)Nc1cccc(NC(=O)c2ccccc2Br)c1	58*	0.4	0.3	73*	0.7
CC(C)(C)C(=O)Nc1ccccc1C(=O)NCc1ccco1	36	0.6	0.7	31	1
Cc1cc(C)cc(OCC(=O)Nc2cccc(C(=O)O)c2)c1	-4	1	0.9	8	1
Cc1nc2nc[nH]n2c(=O)c1CCC(C)C	10	0.9	0.8	25	1.2
Cc1noc(C)c1COC(=O)CCCc1nc2ccccc2s1	41	0.6	0.5	51*	1.1
O=C(CNS(=O)(=O)c1ccc(F)cc1)N1CCN(c2ccccc2)CC1	18	0.8	1.1	-8	0.8
CCC(=O)Nc1cccc(NC(=O)CSc2nnc(C(C)C)n2CC)c1	4	1	1	-1	0.9
Cc1ccsc1C(=O)OCC(=O)N1CCOCC1	4	1	1.1	-7	1.1
COc1ccccc1-c1nc(C#N)c(NCc2ccc(F)cc2)o1	76*	0.2	0.4	60*	0.9
COc1ccc(CN(C(C)=O)c2cccc(C)c2C)cc1	99*	0	0.3	68*	1.4
Cc1nc2ccccc2n1CC(O)Cn1c2ccccc2c2ccccc21 (centres undefined)	75*	0.2	0.2	78*	1.6
CCCC(=O)Nc1nc2ccc(OCC)cc2s1	16	0.8	0.8	23	0.9
